# Measurements reported in PubChem BioAssay.
# Activity calls are given as the source filed them.
# How the values were obtained:
# [1] = optical density shifts of acrAB sulA E. coli – strain DRC41, OD650, 48 h, E. coli filamentation inducer project, primary screen (AID 1152); conditions: higher = more signal, called active from +8 up or from −8 down;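 note: E. coli MC1000 strain DRC41 lacking acrAB efflux pump and sulA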
# [2] = probe aLefty1 binding on compound microarray – biochemical, small-molecule microarray, 635/667 nm fluorescence, primary screen (AID 1153); conditions: higher = more signal;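 note: score merges spot fluorescence with signal-to-noise ratio from the scanned slide images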
# [3] = plasmodial surface anion channel blockers, osmotic lysis – cell-based, P. falciparum Indochina, OD700, 1 h, primary screen (AID 1154); conditions: P. falciparum Indochina infected RBC osmotic lysis, higher = more signal, called active from +8 up or from −8 down
# [4] = plasmodial surface anion channel blockers, osmotic lysis – cell-based, P. falciparum Indochina, OD700, 2 h, primary screen (AID 1155);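 note: lysis reports solute entry through the parasite surface anion channel PSAC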; conditions: P. falciparum Indochina infected erythrocytes, higher = more signal, called active from +8 up or from −8 down
# [5] = changes in parasitized red cell lysis, either direction – P. falciparum Indochina, OD700, 3 h, PSAC antagonist project, primary screen (AID 1156); conditions: P. falciparum-infected erythrocytes, osmotic lysis, higher = more signal, called active from +8 up or from −8 down
# [6] = plasmodial surface anion channel blockers, osmotic lysis – cell-based, P. falciparum Indochina, OD700, 18 h, primary screen (AID 1157); conditions: P. falciparum Indochina infected erythrocytes, osmotic lysis OD700, 18 h; higher = more signal, called active from +8 up or from −8 down
# [7] = S6 kinase pathway phospho-S6 level changes – cell-based, A549, cytoblot, luminescence, serum-stimulated, primary screen (AID 1158); conditions: 5 h, higher = more signal;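 note: serum-stimulated A549 lung adenocarcinoma cells; signal is phosphorylated S6 detected by cytoblot immunostaining with HRP secondary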
# [8] = target: NADPH oxidase 2 (Homo sapiens) (UniProt P04839); assay: compounds shifting NOX2 Amplex Red fluorescence – cell-based, HEK293-NOX2, PMA-stimulated, NOX inhibitor project, primary screen (AID 1159); conditions: 45 min, higher = more signal, called active from +8 up or from −8 down; note: test concentration not given here
# Sequence of NADPH oxidase 2 (Homo sapiens) (P04839 whole entry, looked up): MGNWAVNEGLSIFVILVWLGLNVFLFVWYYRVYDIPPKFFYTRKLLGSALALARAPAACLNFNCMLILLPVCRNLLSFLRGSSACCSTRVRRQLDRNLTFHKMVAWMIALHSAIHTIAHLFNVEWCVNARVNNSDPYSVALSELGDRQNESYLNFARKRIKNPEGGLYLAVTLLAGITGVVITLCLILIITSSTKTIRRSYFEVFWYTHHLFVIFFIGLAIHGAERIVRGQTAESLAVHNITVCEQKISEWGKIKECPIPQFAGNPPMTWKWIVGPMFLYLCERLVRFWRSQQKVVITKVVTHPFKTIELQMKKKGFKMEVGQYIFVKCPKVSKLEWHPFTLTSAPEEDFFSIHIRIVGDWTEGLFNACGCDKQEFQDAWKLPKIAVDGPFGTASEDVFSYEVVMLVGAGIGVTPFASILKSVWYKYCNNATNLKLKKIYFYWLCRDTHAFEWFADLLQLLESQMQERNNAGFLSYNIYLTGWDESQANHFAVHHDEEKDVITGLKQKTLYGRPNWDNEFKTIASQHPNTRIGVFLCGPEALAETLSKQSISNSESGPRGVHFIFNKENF
# [9] = target: NADPH oxidase 4 (Homo sapiens) (UniProt Q9NPH5); assay: compounds shifting NOX4 Amplex Red fluorescence – cell-based, HEK293-NOX4, tetracycline-induced, NOX inhibitor project, primary screen (AID 1160); conditions: HEK293-NOX4, Amplex Red H2O2 fluorescence, 45 min; higher = more signal, called active from +8 up or from −8 down
# Sequence of NADPH oxidase 4 (Homo sapiens) (Q9NPH5 whole entry, looked up): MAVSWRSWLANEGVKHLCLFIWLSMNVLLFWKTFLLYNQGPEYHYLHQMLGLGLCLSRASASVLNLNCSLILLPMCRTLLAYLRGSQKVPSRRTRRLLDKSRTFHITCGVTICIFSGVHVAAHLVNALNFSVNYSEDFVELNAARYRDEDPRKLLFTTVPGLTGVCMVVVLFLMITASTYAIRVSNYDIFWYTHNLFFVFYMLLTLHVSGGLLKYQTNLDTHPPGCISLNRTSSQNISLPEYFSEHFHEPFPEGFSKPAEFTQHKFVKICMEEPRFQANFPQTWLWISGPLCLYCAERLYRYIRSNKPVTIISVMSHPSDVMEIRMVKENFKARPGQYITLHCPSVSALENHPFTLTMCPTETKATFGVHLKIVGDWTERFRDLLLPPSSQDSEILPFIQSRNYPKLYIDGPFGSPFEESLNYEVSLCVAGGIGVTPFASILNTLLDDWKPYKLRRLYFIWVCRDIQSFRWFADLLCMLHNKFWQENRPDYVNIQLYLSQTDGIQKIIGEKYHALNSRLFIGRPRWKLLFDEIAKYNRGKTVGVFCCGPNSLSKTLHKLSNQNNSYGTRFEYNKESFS
# [10] = target: NADPH oxidase 5 (Homo sapiens) (UniProt Q96PH1); assay: compounds shifting NOX5 Amplex Red fluorescence – cell-based, HEK293-NOX5, NOX inhibitor project, primary screen (AID 1161); conditions: HEK293-NOX5, ionomycin, 45 min, higher = more signal
# Sequence of NADPH oxidase 5 (Homo sapiens) (Q96PH1 whole entry, looked up): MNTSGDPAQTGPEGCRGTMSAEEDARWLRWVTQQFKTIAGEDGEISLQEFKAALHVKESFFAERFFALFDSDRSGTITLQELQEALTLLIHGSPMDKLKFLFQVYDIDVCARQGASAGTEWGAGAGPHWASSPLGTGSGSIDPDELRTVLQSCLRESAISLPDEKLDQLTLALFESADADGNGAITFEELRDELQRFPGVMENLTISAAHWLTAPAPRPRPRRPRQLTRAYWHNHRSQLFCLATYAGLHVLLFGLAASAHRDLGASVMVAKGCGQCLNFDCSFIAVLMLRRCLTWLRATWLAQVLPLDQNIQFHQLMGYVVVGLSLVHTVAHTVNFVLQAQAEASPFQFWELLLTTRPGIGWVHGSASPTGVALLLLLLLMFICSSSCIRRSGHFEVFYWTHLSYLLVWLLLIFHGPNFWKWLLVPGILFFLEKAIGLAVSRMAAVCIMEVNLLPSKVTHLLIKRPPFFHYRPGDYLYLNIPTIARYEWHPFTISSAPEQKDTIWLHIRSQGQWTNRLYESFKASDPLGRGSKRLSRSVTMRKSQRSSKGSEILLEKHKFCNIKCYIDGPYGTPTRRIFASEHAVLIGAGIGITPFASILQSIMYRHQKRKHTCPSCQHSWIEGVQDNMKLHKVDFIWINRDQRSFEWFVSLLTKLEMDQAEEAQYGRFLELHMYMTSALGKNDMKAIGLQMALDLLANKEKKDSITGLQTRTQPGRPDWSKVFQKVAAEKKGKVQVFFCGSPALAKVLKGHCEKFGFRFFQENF
# [11] = compound effects on lung adenocarcinoma cell viability – A549, calcein-AM fluorescence, 48 h, basal, profiling panel (AID 1162); conditions: higher = more signal; note: test concentration not given here
# [12] = compound effects on differentiated 3T3-L1 adipocyte viability – cell-based, 3T3-L1 adipocytes, calcein-AM fluorescence, 48 h, basal, profiling panel (AID 1163); conditions: 3T3-L1 adipocytes viability, higher = more signal; note: test concentration not given here
# [13] = compound effects on hepatocellular carcinoma cell viability – HepG2, calcein-AM fluorescence, 48 h, basal, profiling panel (AID 1164); conditions: higher = more signal; note: test concentration not given here
# [14] = compound effects on multiple myeloma cell viability – MM1S, calcein-AM fluorescence, 48 h, basal, profiling panel (AID 1165); conditions: higher = more signal; note: test concentration not given here
# [15] = calcein-AM signal in unstimulated myeloma cells – cell-based, calcein-AM fluorescence, 48 h, PK04 Diversity Set, profiling panel (AID 1166); conditions: RPMI8226 myeloma viability, higher = more signal;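 note: cells grown under basal conditions without added stimulus; test concentration not given here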
# [16] = JC-1 mitochondrial signal, unstimulated HepG2 cells – cell-based, JC-1 fluorescence, 24 h, 100 nL compound, profiling panel (AID 1167); conditions: HepG2 mitochondrial potential, higher = more signal; note: test concentration not given here
# [17] = JC-1 mitochondrial signal, unstimulated adipocytes – cell-based, JC-1 fluorescence, 3T3-L1 adipocytes, 24 h, 100 nL compound, profiling panel (AID 1168); conditions: JC-1 mitochondrial fluorescence, higher = more signal, called active from +8 up or from −8 down; note: test concentration not given here
# [18] = JC-1 mitochondrial signal, unstimulated myeloma cells – cell-based, JC-1 fluorescence, RPMI8226, 24 h, 100 nL compound, profiling panel (AID 1169); conditions: JC-1 mitochondrial potential fluorescence, higher = more signal; note: test concentration not given here
# [19] = JC-1 mitochondrial signal, unstimulated MM1S myeloma – cell-based, JC-1 fluorescence, 24 h, 100 nL compound, profiling panel (AID 1170); conditions: MM1S mitochondrial potential, higher = more signal; note: test concentration not given here
# [20] = resazurin metabolic signal in A549 cells – cell-based, resazurin fluorescence, 24 h, PK04 Diversity Set, profiling panel (AID 1171); conditions: A549 viability, higher = more signal, called active from +8 up or from −8 down; note: test concentration not given here
SMILES,z-score [1],composite z-score [2],z-score [3],z-score [4],z-score [5],z-score [6],z-score [7],z-score [8],z-score [9],z-score [10],z-score [11],z-score [12],z-score [13],z-score [14],z-score [15],z-score [16],z-score [17],z-score [18],z-score [19],z-score [20]
[N-]=[N+]=NCc1ccccc1[C@@H]1OC(c2ccc(OCCCO)cc2)=N[C@]1(Cc1ccccc1)C(=O)NCc1ccccc1,0.251 (inactive),0.219,18.4 (active),4.26 (inactive),1.52 (inactive),0.983 (inactive),0.0369,-3.27 (inactive),1.15 (inactive),0.85,0.53,0.592,0.293,-0.856,-0.0369,0.152,0.594 (inactive),-0.994,-0.921,0.267 (inactive)
COCCOC(=O)N1C(=O)[C@@]2(c3cc(C#Cc4ccc(OC)cc4)ccc31)[C@H](C(=O)Nc1nc3ccccc3s1)[C@H]1C(=O)O[C@H](c3ccccc3)[C@H](c3ccccc3)N1[C@@H]2c1ccccc1OCCO,2.47 (inactive),-0.295,8.82 (active),0.873 (inactive),0.953 (inactive),0.514 (inactive),0.486,1.13 (inactive),0.337 (inactive),1.45,-0.49,1.31,0.195,-1.35,-0.213,-2.46,3.66 (inactive),-0.678,-0.881,0.027 (inactive)
COCCOC(=O)N1C(=O)[C@@]2(c3cc(C#CCCO)ccc31)[C@H](c1ccccc1OCCO)N1[C@H](c3ccccc3)[C@H](c3ccccc3)OC(=O)[C@H]1[C@@H]2C(=O)N1CCc2cc(OC)c(OC)cc2C1,0.891 (inactive),0.265,2.43 (inactive),1.97 (inactive),0.276 (inactive),1.12 (inactive),0.199,1.15 (inactive),1.15 (inactive),0.0359,1.14,0.251,1.37,0.713,0.503,1.13,0.808 (inactive),-0.361,-1.04,0.646 (inactive)
COc1ccc(C#Cc2ccc3c(c2)[C@]2(C(=O)N3)[C@H](c3ccc(OCCO)cc3)N3[C@H](c4ccccc4)[C@H](c4ccccc4)OC(=O)[C@H]3[C@@H]2C(=O)O)cc1,2.24 (inactive),1.4,-1.39 (inactive),-2.59 (inactive),-6.7 (inactive),-2.58 (inactive),1.6,-0.922 (inactive),-1.55 (inactive),-2.5,0.325,1.33,0.712,-3.1,-4.59,-4,-4.96 (inactive),-1.19,-1.99,0.721 (inactive)
CC(C)(C)OC(=O)CC[C@]1(C(N)=O)N=C(c2ccc(OCCCO)cc2)O[C@H]1c1ccccc1CN=[N+]=[N-],0.434 (inactive),0.5,21.6 (active),5.64 (inactive),-0.173 (inactive),0.223 (inactive),0.0054,0.709 (inactive),-0.508 (inactive),1.26,0.249,0.434,0.088,-0.0887,-0.387,-1.01,0.352 (inactive),0.469,0.0608,0.316 (inactive)
